# An excerpt weighted towards active compounds, which were near 4.1% of everything screened.
# Cav32 inh: inhibitors of human Cav3.2 T-type calcium channel | O95180 | Cav3.2-expressing cells, Fluo-4 calcium fluorescence FDSS; stronger effect = lower value | B-score at 10 µM | hit rate 4% among 100,000 | AID 449739;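 active means single-dose well whose peak fluorescence ratio is a statistical outlier from its plate by either plate-standardised score or position-corrected B-score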
# Mac1 fbg enh: enhancers of human CD11b/CD18 binding to fibrinogen. K562 CD11b/CD18 adhesion to fibrinogen, ATPlite luminescence. activation, % at 10 µM. hit rate 0.07% among 93,000. AID 1499;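 active means 10 µM primary screen giving 50% or more activity, confirmed by 40% or more on retest at that dose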
# MRP reversal: reverses drug resistance mediated by MRP | H69AR cells + 2 uM doxorubicin, CellTiter-Glo, 72 h | hit rate 0.04% among 85,000 | differential viability (reversal), % at 10 µM;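 active means viability drop by adding the cancer drug above about 55%, with treated viability meeting a 40% cutoff, limit read from the data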;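 further: viability without doxorubicin minus viability with 2 µM doxorubicin for each compound; larger differential means the compound sensitizes cells more to doxorubicin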
# PTK2B oligo ant: Pyk2 (human) oligomerization antagonism; Q293 cells, Pyk2 FERM NanoBiT luminescence; stronger effect = lower value; z-score (the deposit names both 25 µM and 10 µM); hit rate 0.83% among 99,000; AID 1347419;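 active means Z-score of -3 or lower, scaled per plate to the spread of control and sample wells; inactive means z-score above -3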;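 further: negative z-score means lost luminescence so less FERM oligomerization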
# CD11b adhes inh: inhibitors of human CD11b/CD18 binding to fibrinogen. P05107+P11215. K562 CD11b/CD18 adhesion to fibrinogen, ATPlite luminescence; Mn2+ added to activate the integrin. inhibition, % at 10 µM. hit rate 0.54% among 93,000. AID 1497;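 active means primary inhibition of 50% or more at 10 µM, then 40% or more on retest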
# MRP-1 activ: activators of MRP-1 | H69AR cells + doxorubicin, viability rescue, CellTiter-Glo | viability increase, % at 10 µM | hit rate 0.61% among 140,000 | AID 799;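 active means viability gain under doxorubicin at or above a set limit, the compound median plus 3 SD, cut at about 4.7% in these data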;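 further: MRP-1 overexpressing cells given doxorubicin 25 µM after compound pretreatment; 18-22 h compound pretreatment then 72 h with doxorubicin before readout; 0% = doxorubicin-only wells and 100% = vehicle-treated cells without doxorubicin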
# * hit, by the source's call; x = no result shown.
SMILES,Cav32 inh,Mac1 fbg enh,MRP reversal,PTK2B oligo ant,CD11b adhes inh,MRP-1 activ
Cc1ccc(SC/C(O)=C(\C#N)c2nc3ccccc3s2)cc1,-4.37*,-10.2,-28.0,-1.86,101.1*,-1.4
Cc1c(C)n(C(=O)CSc2nccn2C)c2ccccc12,-0.393,-1.5,-7.9,-0.47,-11.0,-1.4
O=c1c2cccnc2[nH]c(=S)n1CCCN1CCN(c2ccc(F)cc2)CC1,0.805,3.6,-1.4,0.27,-37.9,-1.8
COc1ccc(C)cc1NC(=O)CSc1nnc(COc2ccc(C)cc2)n1Cc1ccco1,-4.01,-2.0,-21.9,-1.03,-14.3,1.4
CCc1c(C)sc2nc(C(C)C)nc(SCC(=O)N3CCc4ccccc4C3)c12,0.268,-10.2,x,x,99.8,-1.0
CCOC(=O)c1c(NC(=O)CSc2nnnn2C)sc(C)c1-c1ccc(C)cc1,-4.46*,-2.3,7.3,-4.24*,33.4,-1.4
CCOC(=O)CSc1nc(N)nc(C)c1Br,0.713,-0.8,4.0,0.39,2.3,18.7*
CCOC(=O)C1CCCN(C(=O)c2cc3c(=O)n(C)c4ccccc4c3n2C)C1 (stereo unspecified),3.05*,0.0,-3.3,x,-1.7,-4.1
CCc1ccccc1NC(=O)CSc1nnc(Cn2cnc3ccccc32)o1,-0.894,x,-19.1,0.05,x,-1.4
Cc1cccc(NS(=O)(=O)c2cc(C(=O)N3CCCC3)ccc2Cl)c1,x,x,x,x,x,-1.7
Cc1cc(C)cc(-n2cnc3cc(C(=O)O)ccc32)c1,1.44,-2.3,9.9,1.31,1.0,-0.1
COc1ccc(NC(C)C(=O)Nc2ccc(C#N)cc2)cc1Cl (stereo unspecified),-0.434,-0.9,x,0.57,-27.3,-1.3
O=C(NCc1ccc(F)cc1)C1C2C=CC3(CN(Cc4cccnc4)C(=O)C13)O2 (stereo unspecified),0.586,-1.5,x,0.36,14.7,-1.9
CC1=C(C)CS(=O)N(S(=O)(=O)c2ccccc2)C1 (stereo unspecified),-7.88*,0.3,-1.0,-0.54,-5.7,-2.1
COc1ccc(CCNC(=O)COc2ccc(S(=O)(=O)N3CCOCC3)cc2)cc1,-0.066,-1.4,4.4,0.39,0.3,-0.3
Cc1ccc(C(=O)NNC(=O)c2cc(OCC(F)(F)F)ccc2OCC(F)(F)F)cc1,-1.24,-2.6,x,-0.79,-5.9,-1.9
COc1ccc(C(CC(=O)c2ccccc2)S(=O)(=O)c2ccc(C)cc2)cc1 (stereo unspecified),0.0359,0.8,x,0.28,-7.2,-2.3
O=C(CSc1nnc(Cn2nnc3ccccc32)o1)N(Cc1ccc(Cl)cc1)c1ccccc1,-5.95*,-5.9,5.1,-0.41,103.9,-1.9
O=C(Nc1cc(C(F)(F)F)ccc1Cl)C(Sc1nnc(-c2cccs2)o1)c1ccccc1 (stereo unspecified),x,-8.1,x,x,100.2*,-3.7
O=C1NC(=Nc2ccc(Cl)cc2)SC1Cc1cc(Cl)ccc1Cl (stereo unspecified),x,x,x,x,x,6.9*
CCCOc1ccc(CSc2ncn[nH]2)cc1,0.302,0.0,14.5,1.65,-1.9,7.4*
CC1=NOC(=O)/C1=C/c1ccc(-c2ccc(Cl)cc2)o1,0.136,-6.2,0.5,-1.38,93.6*,-1.0
Cc1ccc(C(C)NC(=O)c2c(C)noc2C)cc1C (stereo unspecified),-3.78*,-4.8,0.3,0.33,5.0,1.4
Cc1ccc(CSCC(=O)N/N=C/c2sccc2C)cc1,-4.9*,-2.9,x,2.23,1.7,0.0
CC(C)[C@H]1CC[C@@H](C)C(C(=O)c2ccccc2)C1=O (stereo partly specified),x,x,x,0.39,x,-0.6
O=c1c2ccccc2nc(N/N=C/c2ccc(O)cc2)n1O,x,-8.5,x,0.62,50.3,-0.4
Cc1ccc(NCc2nnc(SCC(=O)N3CCCCC3)n2CC2CCCO2)c(C)c1 (stereo unspecified),-0.167,x,0.2,0.28,x,x
Clc1ccc(CSc2nnc(-c3sccc3-n3cccc3)o2)cc1,-1.02,x,x,-3.19*,x,1.1
CC1=C(C(=O)Nc2ccc(C)cc2C)C(c2cccs2)NC(=S)N1 (stereo unspecified),-1.81,-0.4,x,-0.48,4.6,-0.6

# Screening data from PubChem BioAssay.
